From PubChem BioAssay
IMPase inh = cell-permeable inhibitors of inositol monophosphatase (IMPase); P97697; CHO-M1 cells, IP1 accumulation, HTRF TR-FRET ratio; inhibition (IP1 accumulation), % at 46.1 µM; 120,000 tested, under 10 active; active = well fitted curve in the direction sought with a large enough effect in the signal ratio, not every such curve was filed as active; inconclusive = small, poorly fitted or top-dose-only effect, or a change in a side signal; inactive = no such curve, though single readings can be large or run the other way; the % refers to the signal ratio;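 note: cells stimulated with carbachol in lithium chloride buffer; higher means more IMPase inhibition seen as more IP1 and lower FRET ratio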
Target sequence (P97697 whole entry, looked up): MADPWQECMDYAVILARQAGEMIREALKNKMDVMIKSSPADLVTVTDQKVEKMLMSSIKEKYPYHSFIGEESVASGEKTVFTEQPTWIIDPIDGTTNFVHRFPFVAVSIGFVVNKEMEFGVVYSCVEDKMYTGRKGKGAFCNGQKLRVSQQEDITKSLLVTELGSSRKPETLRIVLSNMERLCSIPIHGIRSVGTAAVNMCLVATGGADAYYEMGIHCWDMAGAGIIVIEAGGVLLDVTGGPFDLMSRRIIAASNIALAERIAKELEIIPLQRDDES
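Seeded CHO-M1 cells were dosed with compound at up to 46 uM, stimulated with carbachol for 30 min, then lysed in IP-One detection reagents. Higher IP1 lowers the TR-FRET signal.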
ALDH1A1 block = ALDH1A1 (human) enzyme inhibition | P00352 | Purified ALDH1A1, NADH fluorescence, propionaldehyde substrate | actives 7.3% (n = 220,000) | Potency, µM (highest dose often 75.3 µM), usual class: inhibitors
HPGD block = blocks human HPGD enzyme activity | purified HPGD, NADH fluorescence kinetic, PGE2 substrate | P15428 | actives 4.3% (n = 150,000) | AID 894 | Potency, µM, actives largely listed as inhibitors
Target sequence (P15428 whole entry, looked up): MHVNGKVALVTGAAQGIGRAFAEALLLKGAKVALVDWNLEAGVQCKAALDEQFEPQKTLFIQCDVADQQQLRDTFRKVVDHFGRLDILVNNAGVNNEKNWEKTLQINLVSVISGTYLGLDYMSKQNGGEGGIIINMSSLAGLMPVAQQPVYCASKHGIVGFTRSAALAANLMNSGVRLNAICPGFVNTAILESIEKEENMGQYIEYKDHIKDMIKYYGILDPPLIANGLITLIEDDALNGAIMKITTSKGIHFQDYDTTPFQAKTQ
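20 nM HPGD preincubated 15 min at room temperature with compound in 50 mM Tris-HCl pH 8, 0.01% Tween 20. Started with 1 mM NAD+ and 30 uM prostaglandin E2; NADH fluorescence (360/450 nm) read 5 times over 30-s intervals, last minus first.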
Each line names hits and unclear results; the compound was inactive in the other large screens. This is a sample that favours compounds with a hit; in the whole collection about 9% have one here. Unless noted, calls come from the whole dose curve; as a rule, active = well fitted inhibition curve with a large enough effect (not every such curve was filed as active); inconclusive = small, poorly fitted or top-dose-only effect, or another doubt; inactive = no such curve, though single readings can be large or run the other way.

Cc1ccc(NC2=C(N3CCOCC3)C(=O)c3ccccc3C2=O)cc1	ALDH1A1 block inconclusive, HPGD block inconclusive
CCC(=O)N1CCc2cc(S(=O)(=O)Nc3cc(C)ccc3OC)ccc21	none (no result: ALDH1A1 block, HPGD block)
Cc1ccc([N+](=O)[O-])c(OCCN2CCC(Cc3ccccc3)CC2)c1	ALDH1A1 block 32µM (no result: IMPase inh, HPGD block)
CC(C)CCNC(=O)COc1ccc(N(C)S(=O)(=O)c2ccc(F)cc2)cc1	none (no result: IMPase inh, HPGD block)
COc1ccccc1NC(=O)CCC(=O)c1ccc(-c2ccccc2)cc1	HPGD block 18µM (no result: IMPase inh)
Cc1ccc(CN2CCc3c(OCC(=O)Nc4cccc(C)c4C)cccc3C2=O)cc1	ALDH1A1 block 25µM (no result: IMPase inh)
COc1ccc(CC(NC(C)=O)C(=O)N2CCN(C(=O)Nc3cccc(F)c3)CC2)cc1OC (stereo unspecified)	none (no result: IMPase inh, HPGD block)
COc1ccc(CNC(=S)Nc2ccc(-c3ccccc3)cc2)cc1	none (no result: IMPase inh, HPGD block)
CCc1ccc2oc(-c3cccc(NC(=O)c4ccc(-c5cccc([N+](=O)[O-])c5)o4)c3)nc2c1	none (no result: ALDH1A1 block, HPGD block)
COc1cccc([C@@H]2Oc3ccc(OC)cc3C[C@H]2OC(=O)NS(=O)(=O)c2ccc(F)cc2)c1	none (no result: IMPase inh)
Cc1ccc(C(=O)NC(=S)Nc2ccc(N3CCOCC3)cc2)c(C)c1	ALDH1A1 block 32µM (no result: IMPase inh, HPGD block)
CCC(=O)NC1CCc2cccc(OC)c2C1 (stereo unspecified)	none (no result: IMPase inh, HPGD block)
O=C(Oc1cccc(C(=S)N2CCCCC2)c1)c1ccccc1	ALDH1A1 block 2.5µM (no result: IMPase inh, HPGD block)
CSc1nnnc2ccccc12	none (no result: IMPase inh)
O=C1NC(=O)/C(=C\c2cn(Cc3ccccc3F)c3ccccc23)N1	ALDH1A1 block 14.1µM (no result: IMPase inh, HPGD block)
CC(=O)c1cc(F)c(N2CCN(CCC#N)CC2)cc1C	ALDH1A1 block 28.2µM
CCOC(=O)C1C(=O)C=C(c2ccc(Br)cc2)CC1c1ccco1 (stereo unspecified)	ALDH1A1 block 16µM
CCN1C(=O)/C(=C/c2c(C)nn(C)c2C)SC1=S	ALDH1A1 block 1.4µM
CC(C)C[C@H](NC(=O)OC(C)(C)C)C(=O)N1CCC(C(=O)N[C@@H](Cc2ccccc2)C(=O)O)CC1	none
CC1(CCc2ccccc2)NC(=S)N(c2ccccc2)N1 (stereo unspecified)	HPGD block 40µM (no result: IMPase inh)
Cn1nc(-c2ccccc2)c(C(=O)NCC(=O)O)c1Cl	none (no result: IMPase inh, HPGD block)
CCCCC(=O)Nc1ccc(NC(=S)NC(=O)CCCCl)cc1OC	ALDH1A1 block inconclusive (no result: IMPase inh)
Cc1ccc(-n2c(=S)[nH]c3c(oc4ccccc43)c2=O)cc1	IMPase inh inconclusive (no result: HPGD block)
CCCn1c(O)c(N=Nc2ccc3ccccc3n2)c2ccccc21	none (no result: IMPase inh)
Cc1cc(/C=C(/C#N)C(=O)Nc2ccccc2)c(C)n1-c1cccnc1	ALDH1A1 block inconclusive
Cc1ccc(/C=N/n2c(-c3ccncc3)n[nH]c2=S)cc1	ALDH1A1 block inconclusive, HPGD block 20µM (no result: IMPase inh)
CCCCOc1cccc(NC(=O)c2cccc(C(=O)Nc3cccc(OCCCC)c3)c2)c1	none (no result: ALDH1A1 block, HPGD block)
CC(Oc1ccc(Cl)cc1Cl)C(=O)NN=C1CCN(C)CC1 (stereo unspecified)	ALDH1A1 block 2.5µM (no result: IMPase inh)
Cc1cc(C(=O)CSc2ncn[nH]2)c(C)n1-c1cccc(S(=O)(=O)N2CCOCC2)c1	none (no result: IMPase inh)
O=C(CCn1cccc1)NC1CCCc2ccccc21 (stereo unspecified)	none
CC(=O)c1ccc(NC(=S)N2c3ccccc3CC2C)cc1 (stereo unspecified)	ALDH1A1 block 25µM (no result: IMPase inh, HPGD block)
COc1ccccc1N1CCN(CC(=O)Nc2cc(F)ccc2C)CC1	ALDH1A1 block 18µM
COc1ccc(NS(=O)(=O)c2ccc(Oc3cccc(C(=O)O)c3)cc2)cc1	ALDH1A1 block 0.71µM (no result: IMPase inh, HPGD block)
CC(C)Cn1nnnc1S(=O)(=O)Cc1ccccc1	none (no result: IMPase inh)
C[C@]12CCC3c4ccc(O)cc4CCC3[C@@H]1CCC2=O (stereo partly specified)	none
CCOC(=O)c1c(NC(=O)CSc2nnc(-c3ccco3)o2)sc(C(C)=O)c1C	IMPase inh inconclusive, HPGD block 16µM
CCCCc1ccc(NC(=O)CSCc2cc(=O)[nH][nH]2)cc1	none
Cc1cnc(CNc2ncncc2-c2ccccc2C#N)cn1	none (no result: IMPase inh)
O=C(CSc1nnc(-c2ccc(Cl)cc2)n1Cc1ccco1)NCc1ccc2c(c1)OCO2	ALDH1A1 block inconclusive
O=C(Nc1cccc(C(F)(F)F)c1)C(Sc1cccc[n+]1[O-])c1ccccc1 (stereo unspecified)	none (no result: IMPase inh)
Nc1ccc(N2CCN(c3ccc(Cl)c(Cl)c3)CC2)cc1	none (no result: IMPase inh)
O=C(c1ccco1)N1CCN(C(c2ccccc2Cl)c2nnnn2Cc2cccs2)CC1 (stereo unspecified)	ALDH1A1 block 13µM
CCN(CC)S(=O)(=O)c1cccc(C(=O)N2CCCCC2)c1	none
CCn1c(CC(=O)Nc2cccc(Cl)c2Cl)nnc1SCCOc1ccc(OC)cc1	ALDH1A1 block 14µM
Cc1nc2ccccc2c(=O)n1NC(=O)c1ccc([N+](=O)[O-])cc1	none (no result: IMPase inh, HPGD block)
CCNC(=O)c1c(C)nc2ccccn12	none
CCN(CC)S(=O)(=O)c1ccc(Br)c(OC)c1	none
COc1ccccc1C(CC(=O)N1CCCC1)c1ccc2c(c1)OCO2 (stereo unspecified)	none (no result: IMPase inh, HPGD block)
CCOc1ccc(-n2nc3cc(C)c(NC(=O)CC)cc3n2)cc1	none (no result: ALDH1A1 block, HPGD block)
N#Cc1cccc(NC(=O)N2CC3(CCN(C(=O)c4cccc(F)c4)CC3)C2)c1	ALDH1A1 block inconclusive (no result: IMPase inh)
Cc1ccc(C(CC(=O)N2CCCC2)c2ccccc2)c(O)c1C (stereo unspecified)	HPGD block 7.9µM
C=CC[C@@](C(C)=O)(C(=O)OC)C(NC(=O)OC)c1ccccc1 (stereo partly specified)	none (no result: IMPase inh)
O=C1C(Cl)=C(NCC2CCCO2)C(=O)N1C1CCCCC1 (stereo unspecified)	ALDH1A1 block 4µM
CCOC(=O)N1CCc2c(sc(NC(=O)c3ccc(Cl)s3)c2C(N)=O)C1	ALDH1A1 block 19µM, HPGD block 32µM
CCCc1cc(C(=O)Nc2sc(C)c(C)c2C(=O)OCC)no1	ALDH1A1 block inconclusive, HPGD block inconclusive
Cc1ccn2cc(C34CC5CC(CC(C5)C3)C4)nc2c1	none (no result: IMPase inh, HPGD block)
CCC(=O)NC(=S)NNC(=O)c1ccc([N+](=O)[O-])cc1	ALDH1A1 block 20µM
CC(C)c1ccc(C2CC(=O)N3CN(C)CSC3=C2C#N)cc1 (stereo unspecified)	ALDH1A1 block 3.5µM, HPGD block 14µM
COC(=O)[C@@H]1CC[C@H](C)[C@@H](c2ccc(C)cc2)N1C(=O)c1ccc(/C=N\O[C@@H](C)c2cn([C@H]3COC[C@H]3O)nn2)cc1	none (no result: IMPase inh, HPGD block)
Cc1ccc(Cl)cc1N1CCN(c2cccc[n+]2C)CC1	none (no result: IMPase inh)
Cc1ccc(C(=O)NC(=S)NNC(=O)CC#N)cc1	none (no result: IMPase inh, HPGD block)
Cc1onc(-c2ccccc2)c1C(=O)NC(=S)NNC(=O)c1cccnc1	ALDH1A1 block inconclusive (no result: IMPase inh)
O=C1C2=CC[C@H]3C(=O)N(Cc4ccccc4)C(=O)[C@@H]3[C@@H]2[C@H](O)[C@@H]2O[C@H]12	none (no result: IMPase inh, HPGD block)
Cn1c(SCC(=O)N2CCCc3ccccc32)nnc1-c1cccs1	none
CC(=O)N1CCc2cc(S(=O)(=O)NCCN3CCC(C)CC3)ccc21	none
CCOC(=O)C1CN(S(=O)(=O)c2ccc(C)cc2)c2cc(S(=O)(=O)CC)ccc2O1 (stereo unspecified)	ALDH1A1 block inconclusive
CN(C)c1ccc(NC(=O)CC(NCc2ccccn2)C(=O)O)cc1 (stereo unspecified)	ALDH1A1 block inconclusive (no result: IMPase inh)
